HP1b chromo inh: inhibitors of HP1-beta chromodomain binding to methylated histone tails | P83916 | AlphaScreen HP1-beta / biotin-H3K9me3 peptide binding | Potency, µM (top dose mostly 114 µM), for inactives: top-dose activity change, negative = inhibition, actives largely listed as inhibitors | 390,000 compounds, 0.56% hits; also: nearly all actives have a fitted effect of over 70% in size
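AlphaScreen: HP1-beta (50 nM) preformed 30 min with biotin-H3(1-18)K9me3 peptide (50 nM) in PBS pH 7.4, 0.01% Tween-20. Compound added for 30 min at RT, then streptavidin donor/nickel chelate acceptor beads (10 ug/mL) for 30 min.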
BAZ2B block: inhibitors of human BAZ2B bromodomain; Q9UIF8; AlphaScreen BAZ2B-H3K14Ac peptide displacement; Potency, µM (titrated, usually from 114 µM), without a hit: at the top dose activity change, negative = inhibition, hits mostly inhibitors; 360,000 compounds, 4.4% hits; AID 504333; also: % is scaled to controls: 0 for no effect and ±100 for the full control effect; nearly all actives have a fitted effect of over 60% in size
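Inhibition is scored as reduced AlphaScreen emission. The BAZ2B/b-H3(5-23)K14Ac complex (50 nM each) in PBS pH 7.4, 0.01% Tween-20 meets compound (up to 110 uM) for 30 min at RT before bead addition.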
G9a block: G9a (human) methyltransferase inhibition; 350,000 compounds, 8.8% hits; G9a H3K9 monomethylation, AlphaScreen, 2 h; AID 504332; Potency, µM (top dose mostly 102 µM), for inactives: top-dose activity, negative = inhibition, hits mostly inhibitors; Q96KQ7; also: % is scaled to controls: 0 for no effect and ±100 for the full control effect; nearly all actives have a fitted effect of over 75% in size
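G9a (20 nM) was preincubated 15 min with compound, then reacted 2 h at room temperature with 500 nM biotin-H3K9 peptide and 20 µM SAM. Monomethyl-H3K9 detected by AlphaScreen using anti-H3K9me1 antibody.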
Sfp inh: Sfp phosphopantetheinyl transferase inhibition. Q9F4F7. Biochemical Sfp PPTase activity, qHTS. Potency, µM, inactives show largest response in the series, negative = inhibition, usual class: inhibitors. 310,000 compounds, 3.5% hits. AID 1490;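 also: the enzyme is Sfp with the accession as filed and its product quenches rhodamine fluorescence; 0% = enzyme reaction without inhibitor and -100% = no enzyme wells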
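Compounds were incubated with enzyme (final 15 nM) for 15 min at room temperature before substrate addition started the reaction. Fluorescence at 525 nm excitation, 598 nm emission was recorded immediately and after 30 minutes.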
JMJD2A Tudor inh: inhibitors of human JMJD2A Tudor domain; O75164; AlphaScreen JMJD2A-Tudor / H3K4me3 peptide binding; Potency, µM (titrated, usually from 114 µM), inactives show at the highest dose activity change, negative = inhibition, most hits filed as inhibitors; 390,000 compounds, 4.4% hits; also: % is scaled to controls: 0 for no effect and ±100 for the full control effect; nearly all actives have a fitted effect of over 50% in size
PLK1 PBD inh: blocks phosphopeptide binding to human PLK1 polo-box domain | P53350 | Plk1 PBD binding of FITC phosphopeptide, fluorescence polarization | Potency, µM, for the others: max response, negative = inhibition, hits mostly inhibitors | 360,000 compounds, 2.8% hits | AID 720504; also: series mostly up to about 57 µM; % is scaled to controls: 0 for no effect and ±100 for the full control effect; nearly all actives have a fitted effect of over 65% in size
Target sequence (P53350 whole entry, looked up, the tested form may be a part): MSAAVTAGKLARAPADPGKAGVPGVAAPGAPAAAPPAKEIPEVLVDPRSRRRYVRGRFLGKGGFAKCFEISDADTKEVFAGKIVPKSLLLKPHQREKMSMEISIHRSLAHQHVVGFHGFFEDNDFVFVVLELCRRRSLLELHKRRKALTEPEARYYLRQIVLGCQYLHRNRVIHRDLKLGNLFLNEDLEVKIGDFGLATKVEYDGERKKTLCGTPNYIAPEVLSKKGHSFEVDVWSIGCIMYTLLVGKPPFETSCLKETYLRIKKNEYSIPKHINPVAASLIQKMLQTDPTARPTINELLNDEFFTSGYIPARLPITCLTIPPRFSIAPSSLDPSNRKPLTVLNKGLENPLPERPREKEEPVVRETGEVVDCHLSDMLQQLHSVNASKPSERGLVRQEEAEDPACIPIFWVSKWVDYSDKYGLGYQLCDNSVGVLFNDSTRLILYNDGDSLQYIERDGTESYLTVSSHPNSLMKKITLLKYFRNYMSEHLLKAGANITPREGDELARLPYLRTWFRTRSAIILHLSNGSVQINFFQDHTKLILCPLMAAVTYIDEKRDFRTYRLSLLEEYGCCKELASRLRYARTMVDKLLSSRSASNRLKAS
* = called active by the depositor; ? = inconclusive; · = not tested or not shown; [ ] = dose if it differs, or a comment. Only some compounds are listed: those with a hit (about 12% of all), similar ones and a draw of the others. Calls follow the shape of the dose curve; as a rule, active = well fitted curve in the direction sought with a large enough effect; inconclusive = small, poorly fitted or top-dose-only effect, or another doubt; inactive = no such curve, though single readings can be large; an effect the other way counts as inactive or inconclusive. Potency is read from the fitted curve at half-maximal effect.

SMILES | HP1b chromo inh | BAZ2B block | G9a block | Sfp inh | JMJD2A Tudor inh | PLK1 PBD inh
CC(C)c1ccc(Nc2cc(C(=O)NC3CCCCC3)c3ccccc3n2)cc1 | 24.0% | · | 12.4%[59 µM] | · | -13.0% | ·
CC(=O)Nc1ccc(NC(=O)CSc2ccc(-c3ccc4c(c3)OCO4)nn2)cc1 | 17.3% | 2.6% | 7.94µM* | -20.8% | -25.7% | -20.5%
Cc1ccccc1Nc1c(-c2ccc(N3CCOCC3)cc2)nc2ccc(Br)cn12 | ? | ? | 7.08µM* | · | ? | ·
Cc1ccc(NS(=O)(=O)c2cccc(C(=O)NNC(=O)c3cccn3C)c2)c(C)c1 | -5.8% | 44.7µM* | · | 11.3% | ? | -8.5%
CC1C(=O)N(Cc2cn(CC3CCCCC3)nn2)CCS(=O)(=O)N1Cc1ccc(-c2cccc(CO)c2)cc1 (stereo not given) | · | · | · | · | · | 0.1%
Cc1ccc(-c2cc(-c3ccccc3)no2)cc1 | 68.2% | 0.9% | 14.4%[2.33 µM] | · | 2.1% | -0.6%
O=C(CN1CCCCC1)Nc1ccc(N2CCCCCC2)cc1 | ? | 14.1µM* | 17.8µM* | -20.9% | 50.1µM* | -7.6%
CCOc1ccc(NC(=O)CN(C)C(=O)Cc2c[nH]c3ccccc23)cc1OCC | -17.1% | -6.6% | 50.1µM* | · | -26.4% | -6.8%
N#Cc1c(C#N)c(O)c2ccccc2c1O | -22.3% | -33.5% | 2µM* | 12.6µM* | -31.9% | 13.4µM*
CC(C)CSc1nc2c(c(=O)[nH]c(=O)n2C)n1CC(O)COc1cccc2ccccc12 (stereo not given) | ? | -8.7% | 3.98µM* | 28.2µM* | ? | 10.6µM*
O=C(COC(=O)/C=C/c1ccccc1)NC1CCCCCC1 | 11.7% | 0.8% | 2.2%[0.501 µM] | · | -8.9% | -4.5%
CC(=O)Nc1ccc(S(=O)(=O)NCCC(=O)OCC(=O)c2cccc(Br)c2)cc1 | 20.0% | -1.3% | ? | · | -13.1% | -0.3%
COc1cc(NC(=O)C2(C)CCCN2C)cc(OC)c1OC (stereo not given) | · | · | · | · | · | -12.4%
COc1ccc(C2=Nn3c(nnc3-c3ccc(OC)c(OC)c3)SC2)c(OC)c1 | · | · | · | 3.0% | -35.9% | ·
CC(=O)Nc1ccc(NC(=O)C2CC(=O)N(Cc3ccccc3)C2)cc1 (stereo not given) | 32.8% | -10.7% | 31.3%[59 µM] | 15.6% | -3.4% | 1.1%
COc1ccc(C2=NN(C(=O)CN3CCCCC3)C(c3ccc(C)cc3)C2)cc1 (stereo not given) | 5.4% | -22.3% | 26.0%[12.7 µM] | 22.2% | -34.7% | -6.7%
CCCOc1ccc(C(C(=O)OCCN(CC)CC)c2ccccc2)cc1 (stereo not given) | -34.4% | 50.1µM* | 8.91µM* | -8.8% | -20.5%[11.4 µM] | -11.4%
CC(C)(CO)NC(=O)C(Cc1ccccc1)N1C(=O)c2ccccc2C1=O (stereo not given) | 25.8% | 9.6% | -2.0% | 12.7% | -9.4% | 1.3%
CN(CC(=O)Nc1c(Cl)cccc1Cl)C(=O)Cc1ccc2c(c1)CCC2 | ? | 5.5% | 3.55µM* | · | -5.5% | 15µM*
CCn1c(C)cc(/C=C2\SC(=O)N(CC(=O)Nc3ccc(C)c(C)c3)C2=O)c1C | 32.4% | 0.4%[57.1 µM] | 17.6% | ? | -5.5%[57.1 µM] | -11.6%
COc1ccc(CN(C)CCc2ccccn2)c(OC)c1OC | ? | 28.2µM* | 7.8%[2.33 µM] | ? | 1µM* | -6.7%
COc1ccccc1C(=O)Nc1cccc(NC(=O)c2ccccc2C)c1 | 20.0% | -7.4% | 35.9%[59 µM] | 7.4% | ? | 21.2µM*
N#CC1=C(N)NC(SCc2ccc(F)cc2)=C(C#N)C12CCCCC2 | -0.7% | ? | 6.9%[12.7 µM] | -1.0% | -26.4% | -11.9%
C=CCNC(=S)N/N=C1\CCS(=O)(=O)c2ccccc21 | 36.4% | ? | 0.8% | -28.6% | -11.0% | -1.1%
O=C1/C(=C/N(C(=O)c2ccco2)c2ccc(Br)cc2)Sc2ccccc21 | ? | ? | 44.7µM* | -3.8% | 56.2µM* | ?
COc1ccc(O)c(-c2cc(-c3cccs3)[nH]n2)c1 | -15.9% | 70.8µM* | 9.8%[59 µM] | -17.6% | 15.8%[11.4 µM] | ?
